Reference: PubChem BioAssay AID1159580 (chemical genetic matrix, 2015)
“And” between values parts separate entries of the source, which are not always exact repeats. Equal entries are not always repeated. Screen size: about 5,500 compounds; about 2,000 (36%) were called active. About 18% were inconclusive and are not listed. No stated cut-off is given here; in the data, active means normalized growth mostly below about 0.91 (no sharp cut-off); inconclusive means no clear call, values can overlap the other calls; inactive means mostly above about 0.92. The list shows a part of the results.

Assay: chemical genetic growth profiling, strain panel (AID 1159580);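 further: tested at 20 µM; growth read once vehicle control cultures reached saturation at 30 °C; 1 = growth at the plate median or of vehicle wells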
Details: S. cerevisiae deletion strains, growth OD

Measured: normalized growth

CC(=O)OC[C@@]1(O)C[C@@]23CCC4c5ccoc5CC[C@]4(C)C2CC[C@@H]1C3 (some centres not stated)
inactive: locus YAL013W, strain DEP1, stronger effect = lower value 0.985 | locus YAL021C, strain ccr4, stronger effect = lower value 1.03 | locus YAL030W, strain snc1, stronger effect = lower value 1.02 | locus YBL061C, strain skt5, stronger effect = lower value 0.988 | locus YBR009C, strain hhf1, stronger effect = lower value 0.97 | locus YBR021W, strain FUR4, stronger effect = lower value 0.964 | locus YBR023C, strain chs3, stronger effect = lower value 0.953 | locus YBR171W, strain sec66, stronger effect = lower value 0.986 | locus YBR229C, strain ROT2, stronger effect = lower value 0.998 | locus YBR231C, strain swc5, stronger effect = lower value 1.01 | locus YBR279W, strain paf1, stronger effect = lower value 1.02 | locus YCL011C, strain gbp2, stronger effect = lower value 0.998 | locus YCL016C, strain dcc1, stronger effect = lower value 0.975 | locus YCL029C, strain bik1, stronger effect = lower value 0.963 | locus YCL061C, strain MRC1, stronger effect = lower value 0.98 | locus YCL069W, strain vba3, stronger effect = lower value 1 | locus YCR088W, strain abp1, stronger effect = lower value 0.997 | locus YDL005C, strain med2, stronger effect = lower value 1.02 | locus YDL035C, strain GPR1, stronger effect = lower value 0.899 | locus YDL040C, strain nat1, stronger effect = lower value 1 | locus YDL074C, strain BRE1, stronger effect = lower value 0.88 | locus YDL101C, strain DUN1, stronger effect = lower value 0.986 | locus YDL134C, strain PPH21, stronger effect = lower value 0.973 | locus YDL185W, strain tfp1, stronger effect = lower value 0.968 | locus YDL192W, strain arf1, stronger effect = lower value 0.932 | locus YDR001C, strain nth1, stronger effect = lower value 1 | locus YDR069C, strain doa4, stronger effect = lower value 1.02 | locus YDR101C, strain arx1, stronger effect = lower value 0.965 | locus YDR150W, strain NUM1, stronger effect = lower value 0.948 | locus YDR159W, strain sac3, stronger effect = lower value 0.991 | locus YDR162C, strain NBP2, stronger effect = lower value 0.97 | locus YDR195W, strain ref2 0.993 | locus YDR297W, strain sur2, stronger effect = lower value 1.01 | locus YDR334W, strain swr1, stronger effect = lower value 1.01 | locus YDR335W, strain msn5, stronger effect = lower value 1 | locus YDR388W, stronger effect = lower value 0.977 | locus YDR502C, strain sam2, stronger effect = lower value 0.956 | locus YEL003W, strain gim4, stronger effect = lower value 1 | locus YEL037C, strain rad23, stronger effect = lower value 0.992 | locus YEL061C, strain CIN8 (second series), stronger effect = lower value 1 | locus YEL061C, strain CIN8, stronger effect = lower value 0.986 | locus YER015W, strain faa2, stronger effect = lower value 1.01 | locus YER016W, strain bim1, stronger effect = lower value 0.996 | locus YER110C, stronger effect = lower value 0.95 | locus YER111C, strain swi4, stronger effect = lower value 0.995 | locus YER155C, strain BEM2 (second series), stronger effect = lower value 0.987 | locus YER155C, strain BEM2, stronger effect = lower value 0.972 | locus YER167W, strain BCK2, stronger effect = lower value 0.929 | locus YFR010W, strain ubp6, stronger effect = lower value 0.985 | locus YGL078C, strain dbp3, stronger effect = lower value 0.966 | locus YGL086W, strain mad1, stronger effect = lower value 0.931 | locus YGL167C, strain pmr1, stronger effect = lower value 1 | locus YGL173C, strain kem1, stronger effect = lower value 1.03 | locus YGL227W, strain vid30, stronger effect = lower value 1.01 | locus YGL240W, strain doc1, stronger effect = lower value 1 | locus YGL248W, strain PDE1, stronger effect = lower value 0.98 | locus YGR078C, strain PAC10, stronger effect = lower value 0.934 | locus YGR135W, strain pre9, stronger effect = lower value 0.95 | locus YGR252W, strain gcn5, stronger effect = lower value 0.912 | locus YHR027C, strain rpn1, stronger effect = lower value 1.01 | locus YHR030C, strain SLT2, stronger effect = lower value 0.943 and 0.867 | locus YHR079C, strain IRE1, stronger effect = lower value 0.918 | locus YHR094C, strain hxt1, stronger effect = lower value 0.96 | locus YHR129C, strain ARP1, stronger effect = lower value 0.985 | locus YHR200W, strain rpn10, stronger effect = lower value 0.96 | locus YIL066C, strain RNR3, stronger effect = lower value 0.981 | locus YIL073C, strain SPO22, stronger effect = lower value 0.991 | locus YIL125W, strain kgd1, stronger effect = lower value 0.965 | locus YIR030C, strain dcg1, stronger effect = lower value 0.974 | locus YJL092W, strain hpr5, stronger effect = lower value 1 | locus YJL095W, strain BCK1 (second series), stronger effect = lower value 1.01 | locus YJL095W, strain BCK1, stronger effect = lower value 0.909 and 0.89 | locus YJL115W, strain asf1, stronger effect = lower value 1.01 | locus YJL129C, strain trk1, stronger effect = lower value 0.984 | locus YJL134W, strain LCB3, stronger effect = lower value 0.973 | locus YJL154C, strain vps35, stronger effect = lower value 1 | locus YJL164C, strain tpk1, stronger effect = lower value 0.973 | locus YJL166W, strain qcr8, stronger effect = lower value 0.996 | locus YJL168C, strain set2, stronger effect = lower value 0.983 | locus YJL187C, strain SWE1 (second series), stronger effect = lower value 0.961 | locus YJL187C, strain SWE1, stronger effect = lower value 1.01 | locus YJR043C, strain POL32, stronger effect = lower value 0.954
active: locus YAL026C, strain drs2, stronger effect = lower value 0.901 | locus YDR137W, strain rgp1, stronger effect = lower value 0.805 | locus YDR318W, strain mcm21, stronger effect = lower value 0.911 | locus YDR392W, strain spt3, stronger effect = lower value 0.576 | locus YGL253W, strain hxk2, stronger effect = lower value 0.91 | locus YGR229C, strain SMI1, stronger effect = lower value 0.804 | locus YHR013C, strain ard1, stronger effect = lower value 1.19 [resistant] | locus YHR079C, strain IRE1 (second series), stronger effect = lower value 0.924 | locus YHR142W, strain chs7, stronger effect = lower value 0.846 | locus YJR066W, strain TOR1, stronger effect = lower value 0.825
